The sample as a whole holds a higher share of hits than the screen did.
ST2 inh: blocks human ST2 binding to IL-33 | Q01638 | AlphaLISA ST2-Fc/biotin-IL-33 interaction, 1 h | inhibition, % for hits at 17 µM | 78,000 compounds, 2.3% hits | AID 1259354; in the data active means inhibition above about 30%
Target sequence (Q01638 whole entry, looked up): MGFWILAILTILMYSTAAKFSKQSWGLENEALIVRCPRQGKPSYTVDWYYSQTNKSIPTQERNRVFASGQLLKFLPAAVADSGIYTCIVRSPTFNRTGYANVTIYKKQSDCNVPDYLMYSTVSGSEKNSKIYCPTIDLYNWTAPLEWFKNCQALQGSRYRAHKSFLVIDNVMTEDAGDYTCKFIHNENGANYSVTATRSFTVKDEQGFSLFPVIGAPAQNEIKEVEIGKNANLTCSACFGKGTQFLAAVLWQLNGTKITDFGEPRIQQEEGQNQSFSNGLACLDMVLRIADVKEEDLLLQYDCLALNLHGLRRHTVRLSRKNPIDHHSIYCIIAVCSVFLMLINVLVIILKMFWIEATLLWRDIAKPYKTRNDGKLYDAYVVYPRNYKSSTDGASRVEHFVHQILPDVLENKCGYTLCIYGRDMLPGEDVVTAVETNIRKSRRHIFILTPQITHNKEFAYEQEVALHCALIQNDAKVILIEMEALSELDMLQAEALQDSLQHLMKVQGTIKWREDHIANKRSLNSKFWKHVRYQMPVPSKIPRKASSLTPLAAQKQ
Numbers stand for hits; 0 = inactive; ! = a repeat was not active.

SMILES	ST2 inh
CCC1CCCCN1C(=O)CSc1n[nH]c(C)c1[N+](=O)[O-] (stereo not drawn)	0
COc1ccccc1/C=C/C1=NC(=C\c2cc(Br)cs2)/C(=O)O1	0
OCCCn1cnc(-c2ccccc2)c1-c1ccc(O)c(Cl)c1	0
COc1ccc(N=C2NC(=O)C(CO)(CO)S2)cc1	0
Cc1ccc(-c2nc3ccc(Cl)cn3c2Nc2ccc3c(c2)OCO3)o1	0
CC(=O)c1ccc(NC(=O)c2cc(-c3ccc4c(c3)OCO4)on2)cc1	31%
COc1cc(OC)cc(N2C(=O)[C@@H]3C[C@@H](NC(=O)c4cccn4C)CCN3C2=O)c1	0
CC1CCN(c2nc3c(c(=O)n(C)c(=O)n3C)n2Cc2ccccc2Cl)CC1	0
Cn1cnc(S(=O)(=O)N2CC[C@@H](c3ccc4ccccc4c3)[C@H](O)C2)c1	0
Cc1ccc(C(=O)N[C@H]2CO[C@H]3[C@@H]2OC[C@@H]3n2nnnc2-c2ccc(N(C)C)cc2)cc1	0
CC(C)NC(=O)c1cc(-c2ccc(Cl)c(Cl)c2)on1	0
COc1ccc2cc3cc(C(=O)NCC4CCCO4)oc3nc2c1 (stereo not drawn)	0
Cc1cc(NC(=O)CN2C(=O)S/C(=C\c3ccc(Cl)cc3)C2=O)no1	0
CC1(C)OC(=O)C(=CNc2cccc(C(=O)O)c2)C(=O)O1	33%
CC(O)=Cc1nc2ccccc2nc1C=C(C)O	38%
Nc1nc(-c2ccccc2)cs1	0
Cc1ccc(C(=O)N[C@H]2CO[C@H]3[C@@H]2OC[C@@H]3n2nnnc2Oc2cccc(N(C)C)c2)cc1	81.0%
CC(=O)N1N=C(c2ccc(C)cc2)OC12CCCCCC2	0
CCn1cc(C(=O)Nc2ccc3c(c2)OCO3)c2cc(OC)c(OC)cc2c1=O	0
O=C1C2C3c4ccccc4C([N+](=O)[O-])(c4ccccc43)C2C(=O)N1n1cnnc1 (stereo not drawn)	0
O=C(COc1ccc(Cl)cc1Cl)NCC1CCCO1 (stereo not drawn)	0
O=C(Nc1ccc(S(=O)(=O)Nc2cnc3ccccc3n2)cc1)c1cccs1	0
CCOc1cccc(C2C(C(=O)OCCOC)=C(C)NC3=C2C(=O)C(C(=O)OC)C(C)C3)c1 (stereo not drawn)	0
CC(C)C(C(=O)O)N1C(=O)C2C3C=CC(C4CC34)C2C1=O (stereo not drawn)	0
CSC1=N/C(=C\c2ccc(C(=O)O)cc2)C(=O)S1	0
SMILES	ST2 inh
NC(=O)NC(CC(=O)O)c1ccccc1 (stereo not drawn)	0
COc1ccccc1/C=C/C1=NC(=C\c2ccc([N+](=O)[O-])cc2)/C(=O)O1	0
CC(C)N1CCC(NCc2cccnc2N(C)Cc2ccccc2)CC1	0
CC1CCCC(NC(=O)C2c3ccccc3C(=O)N2C2CCCCCC2)C1C (stereo not drawn)	0
Cc1ccc(N2C(=O)c3ccc(Br)cc3C2=O)c(O)c1	0
CC(CN(C)Cc1ccc(-n2ccnc2)cc1)N1CCOCC1 (stereo not drawn)	0
Cc1ccc(NC(=O)c2ccccc2C)c([N+](=O)[O-])c1	0
O=C(Nc1ccc(Oc2ccccc2)cc1)C1CC1	0
Cc1ccc2c(c1)sc(=NC(=O)c1ccc(S(=O)(=O)N3CCCC3)cc1)n2C	0
COCCCNS(=O)(=O)c1cc(Br)cc2c1N(C(=O)C1CC1)CC2	0
CC(C)c1ccc(N(C(=O)c2cccc(Cl)c2)C2C=CS(=O)(=O)C2)cc1 (stereo not drawn)	0
Cc1cccc(-c2noc([C@@H]3C[C@@H](O)CN3Cc3cccs3)n2)c1	0
O=[N+]([O-])c1cccc(-c2noc(-c3ccc(I)cc3)n2)c1	0
O=C1CC(NS(=O)(=O)N2CCCCC2)CN1CCCc1ccccc1 (stereo not drawn)	0
CC(C)(C)c1nnc(Nc2ccc(Cl)c(Cl)c2)[nH]c1=O	0
COc1cc(-c2ncnn2-c2ccc(Cl)cc2)cc(OC)c1OC	0
Cc1cc(Cl)ccc1S(=O)(=O)n1cnc2ccccc21	0
O=C(O)c1ccc2c(c1)C(=O)/C(=C\c1ccc([N+](=O)[O-])o1)C2=O	91%
COc1ccc(C2=Nn3c(nnc3-c3ccccc3Br)SC2)cc1	0
Cc1ccc(C(=O)Nc2cc(-c3nc4ncccc4o3)ccc2C)cc1C	0
CC(CNCc1cn[nH]c1-c1ccc(F)cc1)Oc1cccnc1 (stereo not drawn)	0
COc1ccc(N2CCCS2(=O)=O)cc1NC(=O)COc1ccccc1OC	0
COCCn1c(=O)[nH]c2cc(C(=O)N3CCN(C)CC3)ccc2c1=O	0
Cc1[nH]n(-c2ccccc2)c(=O)c1C=Nc1c(C)[nH]n(-c2ccccc2)c1=O	0
Cc1ccc(CNC(=O)CN2C(=O)/C(=C/c3ccccc3F)Sc3ccccc32)cc1	0
SMILES	ST2 inh
Cc1nc2ccccc2c2c1C(=O)N(c1ccc(F)cc1F)C2=O	0
Cc1ncc(CO)c(CN(C)Cc2cc(C(C)(C)C)n[nH]2)c1O	0
NC(=O)c1ccccc1/C=C/c1ccccc1	0
CCc1ccc(S(=O)(=O)N2CCSC2c2ccccc2OC)cc1 (stereo not drawn)	0
CC1(C)CC(=O)C2=C(C1)c1c(ccc3ncccc13)NC2c1ccccc1F (stereo not drawn)	0
COc1ccccc1NC(=O)CN(C)S(=O)(=O)c1ccccc1	0
CC(=O)Nc1ccc(S(=O)(=O)N2CCC(n3c(Cc4ccccc4)nc4cccnc43)CC2)cc1	0
O=C(N[C@H]1CCN2C(=O)N(c3ccc(OC(F)(F)F)cc3)C(=O)[C@@H]2C1)c1ccncc1	0
Cc1ccc(C(=O)N2CCN(S(=O)(=O)c3cc4c5c(c3)CCN5C(=O)CC4)CC2)cc1C	0
CC(NS(=O)(=O)c1ccccc1)C(c1cccs1)N1CCN(c2ccc(F)cc2)CC1 (stereo not drawn)	0
COc1ccc(Cl)cc1/C=C1\C(=O)N(c2ccc(Cl)c(C(=O)O)c2)N=C1C	74.0%
Cc1nc2ccccc2c2c1C(=O)N(c1ccc(C(N)=O)cc1)C2=O	0
O=C1C[C@@H]2CCN(Cc3ccccc3)C[C@@H]2CCN1C1CCCCC1	76.0%
CCN(CC)S(=O)(=O)c1cccc(C(=O)Nc2cccc(O)c2)c1	0
O=C(NCc1cccnc1)c1ccc2c(c1)N(Cc1c(F)cccc1Cl)C(=O)CS2	0
CCOc1ccccc1NC(=O)c1ccc(=O)n(Cc2ccc(F)cc2)c1	0
C[C@@H]1C(=O)O[C@H]2[C@H]1CC[C@@]1(C)Cc3sc(NS(=O)(=O)Cc4ccccc4)nc3[C@@H](C)[C@H]21	0
COc1ccccc1/C=C/C1=NC(=C\c2ccc(C)cc2)/C(=O)O1	38%
CC(C)c1nnsc1CN1CCCC2(CNC(=O)O2)C1 (stereo not drawn)	0
CN(Cc1ccccc1)c1ncccc1CNC(=O)C1(C)CCCO1 (stereo not drawn)	35%
CCOC(=O)c1[nH]c2ccc(F)cc2c1NC(=O)CN1CCCCC1	0
COc1ccc(C(=O)N[C@H]2CC[C@]3(C)CCC([C@H](C)C(=O)N(C)Cc4cccnc4)[C@H](O)[C@H]3[C@@H]2C)cc1 (stereo partly drawn)	53.0%
Nc1cccc2c1C(=O)N(c1ccc(Cl)cc1)C2=O	0
CCOc1ccc(N2C(=O)CC(N3CCC(C)CC3)C2=O)cc1 (stereo not drawn)	0
CCOC1=NC2Nc3ccc(Cl)cc3N(C)C2C1c1ccc([N+](=O)[O-])cc1 (stereo not drawn)	36%
SMILES	ST2 inh
O=C1CC(NCc2ccccn2)CN1CCCc1ccccc1 (stereo not drawn)	53%
O=C(CSc1nc(-c2ccc3c(c2)OCO3)nc2cc(=O)[nH]n12)NCc1nc2ccccc2[nH]1	0
COc1ccc(OC)c(/C=C2/C=C(c3cc(OC)ccc3OC)OC2=O)c1	41.0%
COc1cc2c(C(=O)NC3CCCCCC3)cn(CC(C)C)c(=O)c2cc1OC	0
CCSc1nnc2n(C)c(=O)c3c(n12)-c1ccccc1CC31CCCCC1	0
Cc1ccc(-c2cc(N3CCN(S(=O)(=O)Cc4ccccc4)CC3)ncn2)cc1	0
Cc1nonc1OCC(C)(C)Nc1ccc(C(F)(F)F)cc1[N+](=O)[O-]	36%
O=S(=O)(c1cccc2nsnc12)N1CCC(n2c(Cc3ccccc3)nc3cccnc32)CC1	97%
